According to publication PMC4552634, “A New Set of Chemical Starting Points with Plasmodium falciparum Transmission-Blocking Potential for Antimalarial Drug Discovery” (PLoS ONE, 2015):
In all, about 13,000 compounds went through this assay and about 3,200 (25%) showed an effect of 50% or more. This is one part of the list.

Tested on: P. falciparum stage V gametocytes
Parameters: BacTiter-Glo ATP luminescence viability of purified stage V gametocytes in 384-well plates, per cent inhibition versus DMSO
Conditions: 48 h, 5 µM; inhibitor

Row | Compound | % Inhibition
1 | CCc1c[nH]c2c(N(c3ccccc3)S(C)(=O)=O)cc(C(=O)N[C@@H](Cc3ccccc3)[C@H](O)CNCc3cccc(C(F)(F)F)c3)cc12 [TCMDC-135318] | 91.8%
2 | COc1ccc(NC(=O)c2ccc(C=Cc3ccc(C(F)(F)F)cc3)cc2)cc1N1CCN(C)CC1 [TCMDC-138674] | 15.84%
3 | Clc1ccc(-c2csc3ncnc(Cl)c23)cc1 [TCMDC-123811] | 48.01%
4 | CC(=O)Nc1ccc(OCCCN(Cc2ccccc2OC(F)(F)F)c2ccc(C(F)(F)F)c(C#N)c2)c(Cl)c1 [TCMDC-132789] | 32.58%
5 | COc1ccccc1/C=C/C(=O)N(C)C1CCN(CCCCCNC(=O)/C=C/c2ccc(Cl)c(Cl)c2)CC1 [TCMDC-139985] | 9.126%
6 | CC1=C(C(=O)Nc2cc3cn[nH]c3cc2F)C(c2cccc(NS(C)(=O)=O)c2)CC(=O)N1 (stereo not drawn) [TCMDC-136177] | 35.05%
7 | CC(C)(C)c1nn(-c2ccc(Cl)cc2)c2[nH]c(=O)c(CNC3CCCC3)cc12 [TCMDC-123909] | 44.22%
8 | CCCCCCNC(=O)C1Cc2c([nH]c3ccc(Br)cc23)C2(CCN(Cc3ccccc3)CC2)N1 (stereo not shown) [TCMDC-141181] | 96.4%
9 | COc1ccc2c(c1)Nc1ccc(Cl)cc1C2N (stereo not drawn) [TCMDC-141985] | 106.2%
10 | CC(=O)Nc1cccc(C(=O)Nc2cccc(-c3ccc(-c4nc5c(C)cccc5[nH]4)cc3)c2)c1 [TCMDC-132136] | -12.3%
11 | Cc1ccc(C2CC(c3cccs3)=NN2C(=O)c2ccc(Br)o2)cc1 (stereo not shown) [TCMDC-125610] | 12.81%
12 | O=C(N[C@@H](CC1CCCCC1)C(=O)NCCN1CCOCC1)c1ccc(O)c(-c2ccc(Cl)c(Cl)c2)c1 [TCMDC-140854] | 37.92%
13 | CCCc1cc(N2CCC(N(CC)CC)C2)nc(Nc2ccc(OC)cc2)n1 (stereo not drawn) [TCMDC-132388] | -68.85%
14 | CCc1cc2c(=O)c(-c3nc(C)cs3)c(N)oc2c(CN2CCCCC2)c1O [TCMDC-124016] | 0.6377%
15 | CC(C)OC(=O)c1ccc(NC(=O)N[C@@H](Cc2ccc(O)cc2)C(=O)NC2CCC(CCN3C4CCC3c3ccccc34)CC2)cc1 (stereo partly drawn) [TCMDC-136163] | 13.63%
16 | Cc1noc(C)c1-c1ccc2c(Nc3ccccc3C(C)(C)C)c(C(=O)NCc3ccccc3)cnc2c1.Cl [TCMDC-136366] | -19.07%
17 | N#Cc1ccc(-c2ccc(C(=O)NCCCCN3CC=C(c4ccc5c(c4OCC4CC4)CCCC5)CC3)cc2)cc1 [TCMDC-138756] | 42.6%
18 | COc1cc2nc(N(C)CC3COc4ccccc4O3)nc(N)c2cc1OC.Cl (stereo not shown) [TCMDC-131889] | -22.31%
19 | Fc1ccc(-c2nc(NCc3cccc(C(F)(F)F)c3)nn2-c2cccc(C(F)(F)F)c2)cc1C(F)(F)F [TCMDC-133542] | -57.69%
20 | Cc1cc2nc(-c3ccc(/C=C/C(=O)NCCc4ccccc4)cc3)[nH]c2cc1C [TCMDC-140438] | -13.04%
21 | CN(c1ccc(F)cc1)S(=O)(=O)c1ccc(Cl)c(C(=O)Nc2cccc(C#N)c2)c1 [TCMDC-123717] | 11.84%
22 | Cc1cc(CNCCCCCNCc2ccc(Cl)cc2)ccc1O [TCMDC-140411] | 48.45%
23 | COc1ccc2c(c1)CCCC2C(C)NCC(O)c1cccc(C(F)(F)F)c1 (stereo not drawn) [TCMDC-131535] | -11.59%

Row | Compound | % Inhibition
24 | CSCCCN1CCC(O)(c2ccc3oc(C(=O)Nc4ccc5sc(C)nc5c4)cc3c2)CC1 [TCMDC-124646] | 11.7%
25 | COc1ccc(CNC2Cc3ccccc3C2)cc1-c1ccc(S(=O)(=O)NCc2ccccc2)s1 [TCMDC-132252] | 67.04%
26 | Cc1ccc(-c2cc(C(=O)Nc3ccc(S(=O)(=O)N4CCCC(C)C4)cc3)[nH]n2)c(O)c1 (stereo not shown) [TCMDC-125183] | -50.15%
27 | CCNc1cc(C(=O)N[C@@H](Cc2ccccc2)[C@H](O)CNC2(CC)CCCCC2)cc(N2CCCCS2(=O)=O)c1 [TCMDC-135209] | 82.14%
28 | O=C(Nc1n[nH]c2nc(-c3ccco3)c(Br)cc12)c1ccc(CN2CCCC2)cc1 [TCMDC-141483] | 10.19%
29 | O=C(Nc1cccc(F)c1)NC1CCN(c2ccnc3cc(Cl)ccc23)C1 (stereo not drawn) [TCMDC-133655] | -21.12%
30 | CO/C(=C\C=C/c1cc2cc(Cl)c(Cl)cc2[nH]1)C(=O)NC1CC(C)(C)N(C)C(C)(C)C1 [TCMDC-139106] | -40.37%
31 | Cc1cccc(S(=O)(=O)Nc2cccc(CCN3CCC(N4CCCCC4)CC3)c2)c1 [TCMDC-134087] | 26.17%
32 | CSCCC(C(=O)O)N1C(=O)c2ccccc2C1=O (stereo not shown) [TCMDC-125514] | -25.71%
33 | CCOC(=O)C1=C(C)N=c2sc(=Cc3cc(Cl)ccc3O)c(=O)n2C1c1cc(OC)c(OC)cc1Br (stereo not drawn) [TCMDC-124116] | 34.65%
34 | O=C(NNC(=O)c1ccc(CN2CCC(c3nc4ccccc4[nH]3)CC2)cc1)Nc1ccc(Oc2ccccc2)cc1 [TCMDC-135310] | 0.2458%
35 | Cc1occc1C(=O)Nc1nc(-c2ccccn2)nc2ccsc12 [TCMDC-135244] | 130.5%
36 | C=C(C)Cn1cc(C2CCN(CCCCNC(=O)c3sc(-c4ccc(Cl)cc4Cl)nc3CO)CC2)c2ccccc21 [TCMDC-138873] | -30.06%
37 | CCOc1cc(C(=O)NCCN(C(C)C)C(C)C)ccc1-c1nc2ccc(Cl)cc2[nH]1 [TCMDC-140910] | 18.37%
38 | O=C(Cn1c(CCc2cccc(F)c2F)cc(=O)c2ccccc21)N(Cc1ccc(-c2ccc(C(F)(F)F)cc2)cc1)C1CCN(CCN2CCOCC2)CC1 [TCMDC-136026] | 47.65%
39 | CC(C)c1ccc(C=CC(=O)N2CCC(CCN3CCC(c4c[nH]c5ccccc45)CC3)CC2)cc1 [TCMDC-139942] | 110.7%
40 | CC(C)CCN1CCC(Oc2ccc(NC(=O)c3ccc4ncccc4c3)cc2Cl)C1 (stereo not shown) [TCMDC-133982] | 6.933%
41 | CN1CCN(c2nsc3ccc(-c4ccc(NC(=O)Nc5ccccc5)cc4)cc23)CC1 [TCMDC-133437] | 50.88%
42 | CN1CCN(C(C(=O)NCc2cc(Cl)cc(Cl)c2)c2ccc(Nc3cccc(C(F)(F)F)c3)cc2)CC1 (stereo not drawn) [TCMDC-134698] | -89.62%
43 | N=C(N)Nc1nc(-c2ccc(NC(=O)Nc3cccc(-c4csc(NC(=N)N)n4)c3)cc2)cs1 [TCMDC-139559] | 111.8%
44 | N=C1NC(=O)C(=Cc2cn(-c3ccccc3)nc2-c2cccc(S(=O)(=O)N3CCCC3)c2)S1 [TCMDC-123756] | 0.418%
45 | C=CCc1cc(Cc2cnc(N)nc2N)cc(CCC)c1OC [TCMDC-138039] | 23.16%
46 | CCN1CCN(c2cc(C)c3cc(NC(=O)c4ccc(Br)o4)ccc3n2)CC1 [TCMDC-123600] | 1.193%

Row | Compound | % Inhibition
47 | CCC1CCc2cc(N)cc(-c3nc4c(c(C)nn4CC)c(=O)[nH]3)c2O1 (stereo not shown) [TCMDC-131857] | 1.879%
48 | O=C(/C=C/c1ccc(Cl)c(Cl)c1)N1CCC(CCN2CCC(c3c[nH]c4cnccc34)CC2)CC1 [TCMDC-140136] | 111.3%
49 | Cc1cc(Cl)c(S(=O)(=O)N2CCc3ccccc32)cc1OCC(=O)NC1CCCCC1 [TCMDC-124369] | -19.22%
50 | CS(=O)(=O)n1c(CN2CCN(c3ncc(C(F)(F)F)cc3Cl)CC2)nc2ccccc21 [TCMDC-134291] | 88.45%
51 | O=C(Nc1ccc(N2CCN(C(=O)/C=C/c3ccccc3)CC2)c(Cl)c1)c1ccc([N+](=O)[O-])o1 [TCMDC-125229] | 0.8671%
52 | COc1ccc(NC(=O)[C@H](CC(C)C)Nc2cc(C)nc(NCCc3ccccc3)n2)cc1 [TCMDC-134778] | 31.74%
53 | O=C(Nc1cccc(-c2cccc(-c3nc4ccc(F)cc4[nH]3)c2)c1)Nc1ccc(F)c(F)c1F [TCMDC-133233] | -45%
54 | O=C(NCc1cccc(C(F)(F)F)c1)[C@@H]1CCCN1C(=O)c1ccc(O)c(-c2ccc(Cl)c(Cl)c2)c1 [TCMDC-140832] | 33.81%
55 | CCCNC(=O)C1Cc2cc(OC)c(OC)cc2C2(N1)C(=O)N(Cc1cccc(OC)c1)c1ccccc12 (stereo not shown) [TCMDC-141464] | 26.41%
56 | CN(C)Cc1ccc(-c2ccc3ccnc(N)c3c2)cc1 [TCMDC-136790] | 60.33%
57 | CC(=O)Nc1ccc(OCCN(Cc2ccccc2C(F)(F)F)c2ccc(C#N)c(C(F)(F)F)c2)cc1 [TCMDC-132802] | 0.1764%
58 | CCc1cc(C(=O)c2cccc(C)c2)c(NC(=O)CN2CCN(C(=O)c3ccco3)CC2)s1 [TCMDC-123646] | 4.148%
59 | O=C(Nc1ccc(Cn2ncc(N3CCNCC3)c(Cl)c2=O)cc1)Nc1ccc(-c2ccccc2)cc1 [TCMDC-141922] | -25.28%
60 | O=C(/C=C/c1ccc(Cl)c(Cl)c1)NCCCCCN1CCCC(CNS(=O)(=O)c2cccc(C(F)(F)F)c2)C1 (stereo not drawn) [TCMDC-139597] | 100.9%
61 | CN(c1ccc(NC(=O)Nc2cc(C(F)(F)F)ccc2F)cc1)c1ccnc(NCCN2CCOCC2)n1 [TCMDC-141590] | 51.14%
62 | CCCCCCOc1ccc(C(N)=NCc2ccccc2)c2c1CCCC2 [TCMDC-131554] | 15.01%
63 | Cc1[nH]c2cc(Cl)ccc2c1C1=CCN(CCN2CCOc3c(Br)cccc3C2=O)CC1 [TCMDC-140966] | -20.54%
64 | Cc1cccc(CNc2nc(C)cc(N[C@@H](CC(C)C)C(=O)NCc3cccc(F)c3)n2)c1 [TCMDC-134890] | -6.286%
65 | Cc1cccc2[nH]c(-c3ccc(-c4ccc(NC(=O)Nc5ccc(Cl)c(Cl)c5)cc4)cc3)nc12 [TCMDC-133281] | -29.93%
66 | NC(N)=NCC=C(c1ccccc1)c1ccccc1 [TCMDC-137566] | 51.32%
67 | CC(=O)N[C@H](C(=O)Nc1ccc(-c2cccc(-c3nc4c(C)cccc4[nH]3)c2)cc1)C(C)C [TCMDC-136853] | -50.38%
